# According to PubChem BioAssay AID949 (Emory University Molecular Libraries Screening Center, 2007):
# The list shows a part of the results. Active and inactive are the calls of the source.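 Rule for the calls: active = yeast growth recovered at 30 hours, either rising with dose fitted slope above 0.001 or with average optical density gain above 0.07 (some results past the limit were not filed as active); inactive = growth falling with dose or no effect.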
# Assay: concentration-response growth rescue in JHY4D yeast depleted of SDO1, OD600, diseases with bone marrow failure (AID 949);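 for OD recovery: gain in OD600 from 0 h to 30 h averaged across all seven doses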
# Details: S. cerevisiae JHY4D (SDO1-depleted) growth rescue, OD600, 30 h, efflux-deficient strain, SNQ2 and PDR5 mutated; OD recovery: stronger effect = higher value; dose-response slope: measured here: 30 h OD slope vs dose
SMILES,dose-response slope,OD recovery
CCOc1cccc2c1OC1(CCCCC1)N1N=C(c3cccnc3)CC21 (configuration not stated),-0.000222,0.0606 (inactive)
CS(=O)(=O)Nc1ccc(C(=O)N2CCCC2)cc1,0.000226,0.0956 (active)
COc1ccc(/C(C)=N/NC(=O)CCC(=O)Nc2ccc(Cl)cc2Cl)c(OC)c1,0.000741,0.11 (active)
COc1cccc(-c2nnc(NC(=O)c3ccc(S(=O)(=O)N(CC(C)C)CC(C)C)cc3)o2)c1,-0.000585,0.0821 (active)
COc1ccc(CNC(=O)c2c(C)cc(=O)oc2C)cc1OC,0.000182,0.0773 (active)
CC(C)OC(=O)c1c(NC(=O)c2ccco2)sc2c1CCCC2,0.000949,0.0368 (inactive)
COc1ccc(-c2nnco2)cc1OC,0.000454,0.0477 (inactive)
O=C(COC(=O)/C=C/c1cccc(Cl)c1)NCCc1ccccc1,-0.000894,0.091 (active)
Cc1[nH]c2ccccc2c1C(=O)CSCC(=O)O,-0.000672,0.11 (active)
O=S(=O)(/N=C(/Nc1ccccn1)c1ccccc1)c1ccc(Cl)cc1,0.000638,0.0469 (inactive)
Cc1oc2nc(SCC(=O)NCc3cccnc3)nc(N)c2c1C,0.000887,0.0937 (active)
O=C(CSc1nc(-c2ccco2)cc(C(F)(F)F)n1)NCc1cccs1,0.00107,0.072 (active)
COc1cc(OC)nc(S(C)(=O)=O)n1,0.000101,0.0647 (inactive)
CN(C)c1ccc(Nc2c3c4c(cccc4n(C)c2=O)C(=O)c2ccccc2-3)cc1,-0.000458,0.0269 (inactive)
COc1ccc(OCC(=O)NNC(=O)c2ccc(-c3ccccc3)cc2)cc1,-0.000252,0.0649 (inactive)
CC(=O)Nc1ccc(S(=O)(=O)NCCc2ccccc2)cc1,0.00092,0.0591 (inactive)
